A short description of experiment [1]: Cell Viability - LYMP2-001 (AID 921). Also: nearly all actives have a fitted effect of over 70% in size. Also: potency is read from the fitted curve at half-maximal effect. In short, it runs like this:
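qHTS, 1536-well; lymphoblastoid cells, 24 hr compound, 37 C; ATP by CellTiter-Glo, 30 min RT; luminescence; Hill-fit AC50.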

The nature of experiment [2]: MultiTox-Fluor Cytotoxicity Assay - LYMP1-001 - Dead Cells (AID 946). Also: potency is read from the fitted curve at half-maximal effect. The method, boiled down:
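Seed 2500 LYMP1-001 cells/well, incubate 5 hr at 37 C; add compound, 16 hr at 37 C; add MultiTox-Fluor reagent, 60 min RT; read dead-cell fluorescence Ex/Em=485/520. Normalize to DMSO and 15 uM tetraoctylammonium bromide.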

A short description of experiment [3]: MultiTox-Fluor Cytotoxicity Assay - LYMP1-001 - Live Cells (AID 947). Also: potency is read from the fitted curve at half-maximal effect.
The nature of experiment [4]: MultiTox-Fluor Cytotoxicity Assay - LYMP1-002 - Live Cells (AID 955).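 Also: cells exposed to compound for 16 hours.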 Also: potency is read from the fitted curve at half-maximal effect. The method, boiled down: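 After 16 h compound exposure at 37 C, live LYMP1-002 lymphoblastoid cells (2500/well) were quantified by cleavage of cell-permeant GF-AFC substrate, read at 405/510 nm after 60 min. Concentration-response fitted with Hill equation for AC50.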
Experiment [5] can be described thus: MultiTox-Fluor Cytotoxicity Assay - LYMP1-003 - Dead Cells (AID 961). Also: nearly all actives have a fitted effect of over 70% in size. Also: potency is read from the fitted curve at half-maximal effect. The method, boiled down: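 LYMP1-003 lymphoblastoid, 2500 cells/well, 5 hr settle then 16 hr cpd at 37 C; MultiTox-Fluor reagent 60 min RT; Ex/Em 485/520 dead-cell signal; norm. DMSO = 0%, 15 uM tetraoctylammonium bromide = 100%; Hill AC50.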
A short description of experiment [6]: MultiTox-Fluor Cytotoxicity Assay - LYMP1-003 - Live Cells (AID 962).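 Also: cells exposed to compound for 16 hours at 37 °C.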 Also: potency is read from the fitted curve at half-maximal effect. In short, it runs like this: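 Live-cell protease activity (GF-AFC substrate, 405/510 nm, 60 min at room temperature) after 16 h, 37 C compound exposure of human lymphoblastoid LYMP1-003 cells; concentration-response fitted to the Hill equation for AC50.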
Experiment [7] in a line: Cell Viability - LYMP1-003 - Assay at 24 hr (AID 963). Also: potency is read from the fitted curve at half-maximal effect. The method, boiled down:
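Concentration-response qHTS: ATP loss measured by CellTiter-Glo luminescence after 24 h compound exposure at 37 C. Cells were LYMP1-003 human lymphoblastoid, 2500 per well. AC50 derived via standard Hill equation modeling.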

The nature of experiment [8]: Cell Viability - LYMP2-003 (AID 965).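 Also: cells exposed to compounds for 24 h before reading; nearly all actives have a fitted effect of over 50% in size.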 Also: potency is read from the fitted curve at half-maximal effect. The method, boiled down: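 Acute cytotoxicity is scored as a concentration-dependent drop in intracellular ATP, measured by luciferase luminescence in human lymphoblastoid cells treated for 24 hours at 37 C. AC50 values derive from Hill-equation modelling.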
The nature of experiment [9]: Cell Viability - LYMP2-004 (AID 966). Also: nearly all actives have a fitted effect of over 65% in size. Also: potency is read from the fitted curve at half-maximal effect. In short, it runs like this: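 AC50 values come from Hill modelling of concentration-dependent loss of intracellular ATP, measured by CellTiter-Glo luminescence. Human LYMP2-004 lymphoblastoid cells (2500/well) were exposed to compound for 24 h at 37 C.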
Experiment [10] can be described thus: Cell Viability - LYMP2-005 (AID 967). Also: potency is read from the fitted curve at half-maximal effect. In short, it runs like this: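 qHTS viability screen in LYMP2-005 cells: 24 h at 37 C with compound, ATP luminescence via CellTiter-Glo, AC50 from Hill curves.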
A short description of experiment [11]: qHTS Assay for Identification of Small Molecule Agonists for NFkB Signaling Pathway (AID 928; calls by dose curve). To be noted: NFkB beta-lactamase reporter cells, blue/green ratio. The method, boiled down: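 Activators were sought with TNF alpha co-added at 10 pM final (its EC50) to beta-lactamase reporter cells. Cells were plated in OPTI MEM with 0.5% FBS and exposed for 5 hrs at 37 C. The FRET substrate ratio was read at 460 and 530 nm.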

The target in experiment [12] is Pyruvate kinase (Leishmania mexicana) (UniProt Q27686). As to the kind of experiment: qHTS Validation Assay for Inhibitors of Leishmania Mexicana Pyruvate Kinase (AID 945). In short, it runs like this: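 Read-out: luminescence from PKLight stop/detection reagent, data normalized to DMSO. Reaction: 0.2 nM E451W LmPYK, 0.5 mM PEP, 0.1 mM ADP, pH 7.2, 1 h room temperature.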

Experiment [13] concerns the target Pyruvate kinase PKM (Homo sapiens) (UniProt P14618). In words: qHTS Assay for Activators of Human Muscle Pyruvate Kinase (AID 954; active = well fitted curve in the direction sought with a large enough effect, not every such curve was filed as active). The method, boiled down:
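PKM2, human, >95% pure, 0.1 nM; PEP 0.5 mM (Km), ADP 0.1 mM; 50 mM imidazole pH 7.2, 50 mM KCl, 0.01% Tween 20, 0.05% BSA; 1 h RT; luciferase luminescence readout.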

The nature of experiment [14]: MultiTox-Fluor Cytotoxicity Assay - LYMP1-002 - Dead Cells (AID 960). Also: nearly all actives have a fitted effect of over 60% in size. Also: potency is read from the fitted curve at half-maximal effect. In short, it runs like this:
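Dead-cell fluorescence (Ex/Em 485/520) after 16 h compound exposure at 37 C of LYMP1-002 lymphoblastoid cells in complete medium; AC50 by Hill equation, with data scaled between DMSO and 15 uM tetraoctylammonium bromide.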

Experiment [15] is described as follows: Cell Viability - LYMP1-003 - Assay at 40 hr (AID 964). Also: nearly all actives have a fitted effect of over 60% in size. Also: potency is read from the fitted curve at half-maximal effect. The method, boiled down: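 Viability is taken as cellular ATP, read by CellTiter-Glo luminescence after 40 h of compound exposure at 37 C. Cells: human lymphoblastoid line LYMP1-003 at 2500/well; AC50 values derived by Hill-equation fitting of concentration-response data.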
A short description of experiment [16]: Confirmation and Secondary Assay for Modulators of Hemoglobin Beta Chain Splicing at IVS2 705 locus (AID 930).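 Also: HeLa cells stably expressing the EGFP-705 splicing reporter; GFP fluorescence per well restored by corrected splicing of the IVS2-705 intron in EGFP; series mostly up to about 46 µM.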 The method, boiled down: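 Secondary splice-site specificity test uses HeLa expressing CMV-driven EGFP interrupted by IVS2-705; cells were treated 2 days at 37C with 500 nM antisense PNA as positive control.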

Consider 21 molecules from PubChem BioAssay (NCATS).

Inconclusive results are not listed. Calls of active or inactive are those of the source. Unless noted, calls follow the shape of the dose curve; as a rule, active = well fitted curve in the direction sought with a large enough effect; inconclusive = small, poorly fitted or top-dose-only effect, or another doubt; inactive = no such curve, though single readings can be large; an effect the other way counts as inactive or inconclusive.

Sequence of Pyruvate kinase (Leishmania mexicana) (Q27686 2-499 E452W): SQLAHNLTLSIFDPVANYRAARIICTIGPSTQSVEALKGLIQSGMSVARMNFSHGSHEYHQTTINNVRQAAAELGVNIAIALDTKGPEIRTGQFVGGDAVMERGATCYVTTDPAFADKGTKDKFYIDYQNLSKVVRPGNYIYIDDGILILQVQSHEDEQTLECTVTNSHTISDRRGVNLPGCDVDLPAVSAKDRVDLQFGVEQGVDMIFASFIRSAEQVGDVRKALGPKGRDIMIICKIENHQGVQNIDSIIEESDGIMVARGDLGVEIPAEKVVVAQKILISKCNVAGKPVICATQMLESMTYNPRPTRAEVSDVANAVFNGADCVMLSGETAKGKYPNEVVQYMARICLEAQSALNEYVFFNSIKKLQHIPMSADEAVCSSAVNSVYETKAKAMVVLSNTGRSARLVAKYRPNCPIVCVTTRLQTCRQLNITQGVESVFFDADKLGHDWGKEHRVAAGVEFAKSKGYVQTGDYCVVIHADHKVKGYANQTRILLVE
Sequence of Pyruvate kinase PKM (Homo sapiens) (P14618 whole entry, looked up): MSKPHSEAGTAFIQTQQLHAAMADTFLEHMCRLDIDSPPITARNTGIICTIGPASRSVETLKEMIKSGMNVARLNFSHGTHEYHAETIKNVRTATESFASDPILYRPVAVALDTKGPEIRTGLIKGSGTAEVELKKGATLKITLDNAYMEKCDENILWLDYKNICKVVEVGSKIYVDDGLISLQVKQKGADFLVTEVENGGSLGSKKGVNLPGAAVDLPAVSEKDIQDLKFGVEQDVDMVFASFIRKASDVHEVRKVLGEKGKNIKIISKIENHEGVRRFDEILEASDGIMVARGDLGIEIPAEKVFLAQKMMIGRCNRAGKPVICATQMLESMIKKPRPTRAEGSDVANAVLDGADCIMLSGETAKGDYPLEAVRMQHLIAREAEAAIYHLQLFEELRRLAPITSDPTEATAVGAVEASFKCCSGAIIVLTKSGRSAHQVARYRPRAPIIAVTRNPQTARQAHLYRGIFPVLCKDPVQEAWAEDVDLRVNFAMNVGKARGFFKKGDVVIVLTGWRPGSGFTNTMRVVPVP

As to `Nc1ccc(O)c([N+](=O)[O-])c1`, the Potency result in experiment [1], in experiment [2], in experiment [3], in experiment [4], in experiment [5] and in experiment [6] was “inactive” throughout. The Potency entry in experiment [7], in experiment [8], in experiment [9] and in experiment [10] was “inactive” in each case.
Take `COc1cc2c(CCNC(C)=O)c[nH]c2cc1Cl`: the Potency in [11] is 3.16 µM (active). Also, the Potency result in [12] was “inactive”. Also, the outcome in experiment [13] was inactive.
For the molecule `CN(C)CCC(c1ccc(Cl)cc1)c1ccccn1` (configuration not stated), the Potency entry in [1], in experiment [2], in experiment [4], in experiment [14], in experiment [5] and in experiment [6] was “inactive” each time. Besides, the Potency result in experiment [7], in [15], in experiment [8], in experiment [9] and in experiment [10] was “inactive” in each case.
With `O=C(O)/C=C\C(=O)O`, the Potency entry in experiment [1], in experiment [2], in experiment [3], in [4], in [14] and in experiment [5] was “inactive” throughout. Moreover, the Potency result in experiment [6], in experiment [7], in experiment [15], in [8], in [9] and in experiment [10] was “inactive” throughout.
For `CCCCCCCCCCCCCCCCCC(=O)O`, the Potency result in experiment [1], in experiment [2], in [3], in [4], in [14] and in experiment [5] was “inactive” throughout. The Potency result in [6], in [7], in [15], in experiment [8], in experiment [9] and in experiment [10] was “inactive” in each case.
As to `COc1cc(NC(C)CCCN)c2ncccc2c1` (configuration not stated), in experiment [16], the result was inactive.
Regarding `C#C[C@]1(O)CC[C@H]2[C@@H]3CCc4cc(O)ccc4[C@H]3CC[C@@]21C`, the Potency entry in experiment [1], in experiment [3], in experiment [4], in [6], in experiment [7] and in experiment [8] was “inactive” throughout. Besides, in experiment [9], the Potency result was “inactive”.
As to `CCCOC(=O)c1ccc(O)cc1`, the Potency result in experiment [1], in experiment [2], in [3], in experiment [4], in experiment [14] and in experiment [5] was “inactive” in each case. The Potency result in experiment [6], in experiment [7], in experiment [15], in experiment [8], in experiment [9] and in [10] was “inactive” each time.
With `CN(C)c1ccc(N=NS(=O)(=O)O)cc1`, the Potency entry in experiment [1], in experiment [2], in experiment [3], in experiment [4], in experiment [14] and in [5] was “inactive” throughout. In addition, the Potency result in experiment [6], in experiment [7], in [15], in experiment [8], in [9] and in experiment [10] was “inactive” in each case.
Consider `CN1CCc2cccc3c2C1Cc1ccc(O)c(O)c1-3` (configuration not stated), for which the molecule was called inactive in experiment [16].
Turning to `COc1cc(/C=C/C(=O)CC(=O)/C=C/c2ccc(O)c(OC)c2)ccc1O`, the Potency in experiment [1] is 20 µM (active); in experiment [2], 50.1 µM (active); in [5], 50.1 µM (active); in [7] it was 50.1 µM (active); in experiment [15], 39.8 µM (active); in [8], 31.6 µM (active). In addition, the Potency in [9] is 31.6 µM (active). The Potency result in experiment [3] and in experiment [6] was “inactive” in each case.
For `CC(C)NCC(O)COc1cccc2ccccc12` (configuration not stated), the Potency entry in experiment [1], in experiment [2], in [3], in experiment [4], in [5] and in [6] was “inactive” each time. Further, the Potency entry in experiment [7], in [15], in experiment [8], in [9] and in experiment [10] was “inactive” in each case. Also, the call in experiment [16] was inactive.
As to `CCCCC1C(=O)N(c2ccccc2)N(c2ccc(O)cc2)C1=O` (configuration not stated), in experiment [16], the outcome was inactive.
Regarding `COc1cc(CNC(=O)CCCC/C=C/C(C)C)ccc1O`, the Potency entry in experiment [1], in [2], in experiment [3], in experiment [4], in experiment [5] and in experiment [6] was “inactive” throughout. In addition, the Potency entry in [7], in [8], in experiment [9] and in [10] was “inactive” each time. Besides, the result in experiment [16] was inactive.
Turning to `Nc1ccc([N+](=O)[O-])cc1O`, the Potency entry in experiment [1], in experiment [2], in experiment [3], in experiment [4], in experiment [14] and in experiment [5] was “inactive” in each case. The Potency entry in experiment [6], in [7], in experiment [15], in [8], in experiment [9] and in experiment [10] was “inactive” throughout.
As for `S=c1[nH]c2ccccc2s1`, the Potency entry in experiment [1], in experiment [2], in experiment [3], in experiment [4], in experiment [14] and in [5] was “inactive” each time. For the same molecule, the Potency result in [6], in experiment [7], in experiment [15], in experiment [8], in [9] and in [10] was “inactive” each time. The call in [16] was inactive.
With `O=c1cc(-c2ccccc2)oc2ccccc12`, the Potency result in experiment [1], in experiment [2], in experiment [3], in experiment [4], in [14] and in experiment [5] was “inactive” in each case. Also, the Potency entry in experiment [6], in experiment [7], in experiment [15], in experiment [8], in experiment [9] and in experiment [10] was “inactive” each time.
With `N=C1N=C(N)c2cc3ccccc3cc21`, the Potency in experiment [1] was 39.8 µM (active); in experiment [2] it was 39.8 µM (active); in experiment [4], 25.1 µM (active); in experiment [5], 39.8 µM (active); in experiment [6], 50.1 µM (active); in experiment [7], 50.1 µM (active). For the same molecule, the Potency in [15], in experiment [8], in experiment [9] and in experiment [10] was 39.8 µM (active) throughout.
As to `O=C(O)c1cc(O)c(O)c(O)c1`, the Potency result in experiment [1], in experiment [2], in experiment [4], in experiment [5], in [6] and in experiment [7] was “inactive” in each case. In addition, in experiment [10], the Potency entry was “inactive”. The molecule was classed as inactive in experiment [16].
As to `O=C(/C=C/c1ccc(O)c(O)c1)OCCc1ccccc1`, the result in experiment [16] was inactive.
Turning to `CN(C)c1ccc(C(=C2C=CC(=[N+](C)C)C=C2)c2ccccc2)cc1`, the Potency in experiment [1] was 0.199 µM (active); in [2] it was 0.501 µM (active); in [3] it was 1 µM (active); in experiment [4], 1.58 µM (active); in experiment [14], 1.58 µM (active); in experiment [5], 2 µM (active). The Potency was 2 µM (active) in [6]; 2 µM (active) in experiment [7]; 0.631 µM (active) in experiment [15]; 0.501 µM (active) in experiment [8]; 0.316 µM (active) in experiment [9]; 0.501 µM (active) in experiment [10].
